Data reported in the supplement of paper PMC12282887.
± gives the standard deviation of the averaged measurements.

Assays:
Test in all cases: promoter activity interaction Z-score (Lux/OD deviation from empty-vector control); higher = stronger promoter induction by the compound
[1] = tested on: E. coli BW25113 acrABp lux reporter
Summary of the method: (§1)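 E. coli BW25113 luxCDABE reporter strains grew at 37°C in 40 µl LB Lennox in 384-well plates, with OD600 and luminescence read every 30 min for 12 h. After integration over 0–8 h for wild type or 1–9 h for deletion strains, wells under 10% of the median growth value were removed. Each score is the Z-transformed residual of growth-normalised luminescence fitted against a control.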

[2] = tested on: E. coli BW25113 micFp lux reporter
Summary of the method: as §1

[3] = tested on: E. coli BW25113 ompFp lux reporter
Summary of the method: as §1

[4] = tested on: E. coli BW25113 robp lux reporter
Summary of the method: as §1

[5] = tested on: E. coli BW25113 soxSp lux reporter
Summary of the method: as §1

[6] = tested on: E. coli BW25113 tolCp lux reporter
Summary of the method: as §1

[7] = tested on: E. coli BW25113 marRABp lux reporter
Summary of the method: as §1

[8] = 0.011 µg/ml, genetic background: wild type
[9] = 0.011 µg/ml, genetic background: ΔmarA
[10] = 0.011 µg/ml, genetic background: Δrob
[11] = 0.011 µg/ml, genetic background: ΔsoxS
[12] = 0.022 µg/ml, genetic background: wild type
[13] = 0.022 µg/ml, genetic background: ΔmarA
[14] = 0.022 µg/ml, genetic background: Δrob
[15] = 0.022 µg/ml, genetic background: ΔsoxS
[16] = 0.044 µg/ml, genetic background: wild type
[17] = 0.044 µg/ml, genetic background: ΔsoxS
[18] = 0.044 µg/ml, genetic background: ΔmarA
[19] = 0.044 µg/ml, genetic background: Δrob

## COc1c(N2C[C@@H]3CCCN[C@@H]3C2)c(F)cc2c(=O)c(C(=O)O)cn(C3CC3)c12 [Moxifloxacin]
[1]; [8]
  promoter activity interaction Z-score: 0.0749 ± 0.025
[1]; [9]
  promoter activity interaction Z-score: -0.567 ± 0.78
[1]; [10]
  promoter activity interaction Z-score: 0.0419 ± 0.7
[1]; [11]
  promoter activity interaction Z-score: 0.247 ± 0.25
[1]; [12]
  promoter activity interaction Z-score: 0.793 ± 0.42
[1]; [13]
  promoter activity interaction Z-score: 1.07 ± 0.44
[1]; [14]
  promoter activity interaction Z-score: 0.898 ± 1.1
[1]; [15]
  promoter activity interaction Z-score: 0.353 ± 0.12
[1]; [16]
  promoter activity interaction Z-score: 3.94
[1]; [17]
  promoter activity interaction Z-score: 2.12 ± 1.1
[2]; [8]
  promoter activity interaction Z-score: -0.2 ± 0.019
[2]; [9]
  promoter activity interaction Z-score: 0.154 ± 0.019
[2]; [10]
  promoter activity interaction Z-score: 0.0249 ± 0.077
[2]; [11]
  promoter activity interaction Z-score: -0.0364 ± 0.073
[2]; [12]
  promoter activity interaction Z-score: -0.17 ± 0.072
[2]; [13]
  promoter activity interaction Z-score: 0.371 ± 0.036
[2]; [14]
  promoter activity interaction Z-score: 0.129 ± 0.04
[2]; [15]
  promoter activity interaction Z-score: 0.0515 ± 0.087
[2]; [16]
  promoter activity interaction Z-score: -0.648 ± 0.45
[2]; [17]
  promoter activity interaction Z-score: -0.721 ± 0.42
[3]; [8]
  promoter activity interaction Z-score: 0.138 ± 0.022
[3]; [9]
  promoter activity interaction Z-score: -0.0717 ± 0.18
[3]; [10]
  promoter activity interaction Z-score: 0.0886 ± 0.25
[3]; [11]
  promoter activity interaction Z-score: 0.123 ± 0.17
[3]; [12]
  promoter activity interaction Z-score: 0.271 ± 0.48
[3]; [13]
  promoter activity interaction Z-score: 0.695 ± 0.25
[3]; [14]
  promoter activity interaction Z-score: 0.555 ± 0.53
[3]; [15]
  promoter activity interaction Z-score: 0.184 ± 0.35
[3]; [16]
  promoter activity interaction Z-score: -0.0419 ± 2.9
[4]; [8]
  promoter activity interaction Z-score: 1.08 ± 0.33
[4]; [9]
  promoter activity interaction Z-score: 0.716 ± 0.13
[4]; [10]
  promoter activity interaction Z-score: 0.563 ± 0.16
[4]; [11]
  promoter activity interaction Z-score: 0.0805 ± 0.38
[4]; [12]
  promoter activity interaction Z-score: 0.311 ± 0.14
[4]; [13]
  promoter activity interaction Z-score: 0.295 ± 0.073
[4]; [14]
  promoter activity interaction Z-score: 0.251 ± 0.47
[4]; [15]
  promoter activity interaction Z-score: 0.687 ± 0.83
[4]; [16]
  promoter activity interaction Z-score: -1.23 ± 0.75
[4]; [17]
  promoter activity interaction Z-score: 1.18 ± 0.81
[5]; [8]
  promoter activity interaction Z-score: 0.023 ± 0.037
[5]; [9]
  promoter activity interaction Z-score: -0.096 ± 0.089
[5]; [10]
  promoter activity interaction Z-score: 0.0641 ± 0.18
[5]; [11]
  promoter activity interaction Z-score: 0.135 ± 0.027
[5]; [12]
  promoter activity interaction Z-score: 0.0383 ± 0.078
[5]; [13]
  promoter activity interaction Z-score: -0.0462 ± 0.065
[5]; [14]
  promoter activity interaction Z-score: -0.139 ± 0.043
[5]; [15]
  promoter activity interaction Z-score: 0.616 ± 0.023
[5]; [16]
  promoter activity interaction Z-score: 0.204 ± 0.017
[5]; [17]
  promoter activity interaction Z-score: 2.34 ± 1.4
[6]; [8]
  promoter activity interaction Z-score: 0.549 ± 0.068
[6]; [9]
  promoter activity interaction Z-score: -0.242 ± 0.2
[6]; [10]
  promoter activity interaction Z-score: -0.0406 ± 1.1
[6]; [11]
  promoter activity interaction Z-score: 0.127 ± 0.0073
[6]; [12]
  promoter activity interaction Z-score: -0.356 ± 0.14
[6]; [13]
  promoter activity interaction Z-score: -0.296 ± 0.43
[6]; [14]
  promoter activity interaction Z-score: -0.0729 ± 0.065
[6]; [15]
  promoter activity interaction Z-score: 1.75 ± 2.6
[6]; [16]
  promoter activity interaction Z-score: 0.111 ± 0.07
[6]; [17]
  promoter activity interaction Z-score: 0.782 ± 1.2

## C[C@@H](O)[C@H]1C(=O)N2C(C(=O)O)=C(S[C@@H]3CN[C@H](C(=O)N(C)C)C3)[C@H](C)[C@H]12 [Meropenem]
[1]; [8]
  promoter activity interaction Z-score: -0.325 ± 0.13
[1]; [9]
  promoter activity interaction Z-score: -0.25 ± 1.2
[1]; [10]
  promoter activity interaction Z-score: -0.499 ± 0.11
[1]; [11]
  promoter activity interaction Z-score: -0.443 ± 0.38
[1]; [12]
  promoter activity interaction Z-score: -0.443 ± 0.2
[1]; [13]
  promoter activity interaction Z-score: 0.239 ± 0.72
[1]; [14]
  promoter activity interaction Z-score: -0.429 ± 0.27
[1]; [15]
  promoter activity interaction Z-score: -0.714 ± 0.56
[1]; [16]
  promoter activity interaction Z-score: -0.272 ± 0.31
[1]; [18]
  promoter activity interaction Z-score: -0.463 ± 0.48
[1]; [19]
  promoter activity interaction Z-score: -0.0657
[1]; [17]
  promoter activity interaction Z-score: -1.05 ± 0.84
[7]; [8]
  promoter activity interaction Z-score: -0.451 ± 0.26
[7]; [9]
  promoter activity interaction Z-score: -0.532 ± 0.041
[7]; [10]
  promoter activity interaction Z-score: -0.399 ± 0.031
[7]; [11]
  promoter activity interaction Z-score: -0.178 ± 0.1
[7]; [12]
  promoter activity interaction Z-score: -0.13 ± 0.065
[7]; [13]
  promoter activity interaction Z-score: -0.4 ± 0.097
[7]; [14]
  promoter activity interaction Z-score: -0.114 ± 0.41
[7]; [15]
  promoter activity interaction Z-score: 0.18 ± 0.22
[7]; [16]
  promoter activity interaction Z-score: 0.785
[7]; [18]
  promoter activity interaction Z-score: -0.754
[7]; [19]
  promoter activity interaction Z-score: 1
[7]; [17]
  promoter activity interaction Z-score: -0.0187
[2]; [8]
  promoter activity interaction Z-score: -0.112 ± 0.01
[2]; [9]
  promoter activity interaction Z-score: 0.0252 ± 0.018
[2]; [10]
  promoter activity interaction Z-score: -0.116 ± 0.077
[2]; [11]
  promoter activity interaction Z-score: -0.229 ± 0.14
[2]; [12]
  promoter activity interaction Z-score: 0.415 ± 0.16
[2]; [13]
  promoter activity interaction Z-score: -0.0395 ± 0.041
[2]; [14]
  promoter activity interaction Z-score: 0.325 ± 0.09
[2]; [15]
  promoter activity interaction Z-score: 0.0746 ± 0.14
[2]; [16]
  promoter activity interaction Z-score: -0.67 ± 0.27
[2]; [18]
  promoter activity interaction Z-score: -0.111 ± 0.099
[2]; [19]
  promoter activity interaction Z-score: -0.153 ± 0.23
[2]; [17]
  promoter activity interaction Z-score: 0.149 ± 0.13
[3]; [8]
  promoter activity interaction Z-score: -0.54 ± 0.28
[3]; [9]
  promoter activity interaction Z-score: -0.583 ± 0.092
[3]; [10]
  promoter activity interaction Z-score: -0.754 ± 0.17
[3]; [11]
  promoter activity interaction Z-score: -0.418 ± 0.015
[3]; [12]
  promoter activity interaction Z-score: -0.588 ± 0.17
[3]; [13]
  promoter activity interaction Z-score: -0.0893 ± 0.4
[3]; [14]
  promoter activity interaction Z-score: -0.761 ± 1
[3]; [15]
  promoter activity interaction Z-score: 0.398 ± 0.68
[3]; [16]
  promoter activity interaction Z-score: -2.42 ± 0.71
[3]; [18]
  promoter activity interaction Z-score: -1.11 ± 1.2
[3]; [19]
  promoter activity interaction Z-score: -3.33
[3]; [17]
  promoter activity interaction Z-score: -0.548 ± 0.013
[4]; [8]
  promoter activity interaction Z-score: 0.101 ± 0.27
[4]; [9]
  promoter activity interaction Z-score: -0.585 ± 0.075
[4]; [10]
  promoter activity interaction Z-score: -0.128 ± 0.22
[4]; [11]
  promoter activity interaction Z-score: -0.321 ± 0.77
[4]; [12]
  promoter activity interaction Z-score: -0.965 ± 0.67
[4]; [13]
  promoter activity interaction Z-score: 0.101 ± 0.13
[4]; [14]
  promoter activity interaction Z-score: -0.78 ± 0.081
[4]; [15]
  promoter activity interaction Z-score: 0.872 ± 0.96
[4]; [16]
  promoter activity interaction Z-score: -1.9
[4]; [18]
  promoter activity interaction Z-score: -1.13 ± 0.46
[4]; [19]
  promoter activity interaction Z-score: -2.08 ± 0.078
[4]; [17]
  promoter activity interaction Z-score: -1.54 ± 0.12
[5]; [8]
  promoter activity interaction Z-score: -0.0716 ± 0.075
[5]; [9]
  promoter activity interaction Z-score: -0.0983 ± 0.033
[5]; [10]
  promoter activity interaction Z-score: -0.37 ± 0.018
[5]; [11]
  promoter activity interaction Z-score: 0.00722 ± 0.14
[5]; [12]
  promoter activity interaction Z-score: -0.334 ± 0.51
[5]; [13]
  promoter activity interaction Z-score: -0.124 ± 0.17
[5]; [14]
  promoter activity interaction Z-score: -0.218 ± 0.073
[5]; [15]
  promoter activity interaction Z-score: 0.588 ± 0.26
[5]; [18]
  promoter activity interaction Z-score: -1.21
[5]; [19]
  promoter activity interaction Z-score: -0.982 ± 0.23
[5]; [17]
  promoter activity interaction Z-score: 0.387 ± 0.062
[6]; [8]
  promoter activity interaction Z-score: -0.834 ± 0.2
[6]; [9]
  promoter activity interaction Z-score: -1.09 ± 0.39
[6]; [10]
  promoter activity interaction Z-score: -0.937 ± 0.21
[6]; [11]
  promoter activity interaction Z-score: -0.582 ± 0.57
[6]; [12]
  promoter activity interaction Z-score: -0.873 ± 0.14
[6]; [13]
  promoter activity interaction Z-score: -0.075 ± 1
[6]; [14]
  promoter activity interaction Z-score: -1.42 ± 0.33
[6]; [15]
  promoter activity interaction Z-score: -0.223 ± 0.39
[6]; [16]
  promoter activity interaction Z-score: -1.14
[6]; [18]
  promoter activity interaction Z-score: -0.703
[6]; [19]
  promoter activity interaction Z-score: -1.44 ± 0.34
[6]; [17]
  promoter activity interaction Z-score: 0.705
